In PubChem BioAssay (EPA / NIEHS):
Records with an inconclusive call do not appear. The source made the active and inactive calls. How the source made its calls: active means hit-call score of the fitted dose curve at least 0.9, where 1 is the maximum; inconclusive means response in the unintended direction; inactive means score below 0.9.

assay: ACEA_ER_AUC_viability: ACEA Biosciences xCELLigence Real-Time Cell Analysis on Estrogen Receptor Agonism for Viability (AID 2283782);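 further: continuous compound exposure with impedance area under curve over 80 h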
Method: ACEA_ER is a cell-based, single-readout assay that uses T47D, a human breast cell line, with measurements taken at 80 hours after chemical dosing in a 96-well plate, although TO2 (mc0.srcf) used a 384-well plate. Differences in plate size can be ignored given data normalization.ACEA_ER_AUC_viability is one of two assay component(s) measured or calculated from the ACEA_ER assay. It is designed to make measurements of real-time cell-growth kinetics, a form of growth reporter, as detected with electrical impedance signals by Real-Time Cell Electrode Sensor (RT-CES) technology.Data from the assay component ACEA_ER_AUC_viability was analyzed in the positive analysis fitting direction relative to DMSO as the negative control and baseline of activity. Using a type of growth reporter, loss-of-signal activity can be used to understand changes in the viability. Furthermore, this assay endpoint can be referred to as a secondary readout, because this assay has produced multiple assay endpoints where this one serves a viability function. To generalize the intended target to other relatable targets, this assay endpoint is annotated to the cell cycle intended target family, where the subfamily is cytotoxicity.
The xCELLigence system Multi-E-Plate stations were used to measure the time-dependent response to chemicals. Each compound was tested in an eight-point, 1:4 serial dilution series starting at a maximum final concentration of 100 uM. A maximum starting concentration of 0.5% DMSO was present in the 100 uM chemical samples and was diluted along with the test article dilution series. The screen was performed in biological duplicate using two separate, 96-well, E-Plates 96 for each dilution series (n = 2). Positive controls (MG132 and E2) and a negative control (assay media) were tested in quadruplicate on each testing plate. Then, 0.5% and 0.125% DMSO were tested in duplicates in each plate to serve as solvent controls for the 2 highest concentrations of testing compounds: 100 uM and 25 uM. Reference compounds were tested with 8 concentrations with 1:5 serial dilutions. All screening was carried out by ACEA Biosciences, Inc. (San Diego, CA). T-47D cells purchased from ATCC were maintained in RPMI1640 media supplemented with 10% characterized fetal bovine serum (FBS). Before screening, T-47D cells were preconditioned in assay medium: phenol red-free RPMI1640 supplemented with 10% charcoal-stripped FBS. Cells were then detached and seeded in E-Plates 96 in assay medium. After overnight monitoring of growth once every hour, compounds were added to […] cells and remained in the medium until the end of the experiment. Cellular responses were then recorded once every 5 min for the first 5 h, and once every hour for an additional 100 h.

Row | SMILES | outcome | AC50
1 | Cc1ccc(C(C)C)cc1O | inactive | 
2 | CC1CCC(C(C)(C)O)CC1 (stereo not given) | inactive | 
3 | CCCCCCC#CC(=O)OC | inactive | 
4 | O=C(O)c1ccc(C(=O)O)cc1 | inactive | 
5 | O=Nc1ccc(Nc2ccccc2)cc1 |  | 11.1 µM (active)
6 | CCCCC(CC)COC(=O)/C=C\C(=O)OCC(CC)CCCC (stereo not given) |  | 27.4 µM (active)
7 | O=C(O)c1cccc([N+](=O)[O-])c1 | inactive | 
8 | CO[Si](CCCn1c(=O)n(CCC[Si](OC)(OC)OC)c(=O)n(CCC[Si](OC)(OC)OC)c1=O)(OC)OC |  | 21.7 µM (active)
9 | CC(=O)[O][Al][O]C(C)=O |  | 9.92 µM (active)
10 | CC(=O)Nc1ccc(C)cc1C | inactive | 
11 | O=C1CCc2ccccc2O1 |  | 38 µM (active)
12 | CCCCCCOC(=O)CC |  | 23.9 µM (active)
13 | CC(C)=CCCC(C)CC=O (stereo not given) | inactive | 
14 | O=C(O)CCSCCC(=O)O | inactive | 
15 | CC(C)=CCCC(C)=CCCC(C)=CCO |  | 84.2 µM (active)
16 | C=C[Si](OCC)(OCC)OCC | inactive | 
17 | CCCCCCCCCCCCCCCCCC(=O)OCC(CC)CCCC (stereo not given) | inactive | 
18 | CC(C)[C@H]1CC[C@@H](C)CC1=O | inactive | 
19 | OCCN1CCNCC1 | inactive | 
20 | CCC(=O)/C=C/C1C(C)=CCCC1(C)C (stereo not given) | inactive | 

Row | SMILES | outcome | AC50
21 | CCO[Si](CCCS)(OCC)OCC | inactive | 
22 | CCCCCCCCC=O | inactive | 
23 | CCCCO |  | 35.2 µM (active)
24 | CCCCc1ccc(N)cc1 | inactive | 
25 | CC(CC(C)(C)C)CC(C)(C)CC(C)(C)C (stereo not given) | inactive | 
26 | CCCCNC(=O)NS(=O)(=O)c1ccc(C)cc1 | inactive | 
27 | O=c1[nH]nnc2ccccc12 | inactive | 
28 | O=C[C@H](O)[C@H](O)[C@H](O)CO |  | 23.6 µM (active)
29 | CC(C)C[C@H]1C(=O)N2CCC[C@H]2[C@]2(O)O[C@](NC(=O)[C@@H]3C=C4c5cccc6[nH]c(Br)c(c56)C[C@H]4N(C)C3)(C(C)C)C(=O)N12 |  | 4.31 µM (active)
30 | CC(=O)C=CC1=C(C)CCCC1(C)C | inactive | 
31 | Nc1cc([N+](=O)[O-])ccc1O |  | 9.92 µM (active)
32 | O=C[C@@H](O)[C@H](O)[C@H](O)CO | inactive | 
33 | CO[Si](C)(OC)c1ccccc1 | inactive | 
34 | CCC(O)CO (stereo not given) |  | 26 µM (active)
35 | C=C(C)C(=O)O | inactive | 
36 | OCc1cccnc1 | inactive | 
37 | C=CC(C)(CCC=C(C)C)OC=O (stereo not given) | inactive | 
38 | Cc1ccc(O)c(C(C)(C)C)c1 |  | 26.2 µM (active)
39 | CC1COc2ccccc2N1C(=O)C(Cl)Cl (stereo not given) |  | 4.69 µM (active)
40 | CCC/C=C/C=O | inactive | 
